From the supplement of paper PMC10981050
Where “and” joins values, the source holds several entries; their conditions need not be identical. Equal values may be shown once. Where a name gives a salt, the structure may show the parent alone.

What was measured:
Assay in all cases: cell viability relative to vehicle control; higher = less cytotoxic
Settings in all cases: 10 µM
[1] = test system: K562
Method in brief: (§1)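 Mutant clones made by CRISPR editing and their isogenic wild-type counterparts, from four leukaemia lines, were exposed to a single 10 µM dose of each library compound for 48 h. The supernatant was then removed and CellTiter-Glo luminescence was read. Viability was reported as percent of the on-plate vehicle control.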

[2] = test system: MARIMO
Method in brief: as §1

[3] = test system: MOLM14
Method in brief: as §1

[4] = test system: OCI-AML2
Method in brief: as §1

Structure (SMILES)	cell viability ([1]; SRSF2 genotype: SRSF2 P95H/wt)	cell viability ([1]; SRSF2 genotype: SRSF2 wt/wt)	cell viability ([2]; SRSF2 genotype: SRSF2 P95H/wt)	cell viability ([2]; SRSF2 genotype: SRSF2 wt/wt)	cell viability ([3]; SRSF2 genotype: SRSF2 P95H/wt)	cell viability ([3]; SRSF2 genotype: SRSF2 wt/wt)	cell viability ([4]; SRSF2 genotype: P95H/wt)	cell viability ([4]; SRSF2 genotype: wt/wt)
CN(C)CCCNC(=O)c1ccc(-c2cc(O)c3ncccc3c2)cc1	55% and 32.1%	47.3%	52.3%	53%	40.7%	24.9%	33%	33.2%
Cc1ccc(C(=O)N(CCCN)[C@@H](c2nc3cc(Cl)ccc3c(=O)n2Cc2ccccc2)C(C)C)cc1	0.81% and 1.13%	0.6%	0.37%	0.68%	0.2%	0.34%	0.16%	0.25%
Cc1cc2c3c([n+](C)c4ccc(F)cc4c3c1)-c1cc(F)ccc1N2C [RHPS 4 methosulfate]	48.6% and 58.2%	61.4%	52.5%	50.6%	5.12%	27.5%	0.13%	8.9%
O=C(Nc1ccccc1-c1cn2c(CN3CCNCC3)csc2n1)c1cnc2ccccc2n1	0.23% and 0.19%	0.26%	0.19%	0.26%	0.15%	0.18%	0.14%	0.2%
CC(CCC(=O)NCCS(=O)(=O)O)C1CCC2C3C(O)CC4CC(O)CCC4(C)C3CCC12C (stereo not drawn) [Sodium Tauroursodeoxycholate (TUDC)]	91.6% and 88.5%	89.8%	94%	103%	91.7%	91.2%	90.3%	89.4%
COc1cc(C(=O)NC2CCN(C)CC2)ccc1Nc1ncc2c(n1)N(C1CCCC1)CC(F)(F)C(=O)N2C	24.5% and 48.3%	44.6%	31.6%	26.3%	15%	5.38%	4.16%	9.85%
CCCOc1ccc(CCc2nc3cc(-c4c(C)noc4C)ccc3n2CCN2CCOCC2)cc1	81.1% and 91%	84.9%	80.3%	76.7%	60.3%	65%	59.1%	73.5%
Cc1cnc(NC(=O)C2=C(O)c3ccccc3S(=O)(=O)N2C)s1 [Meloxicam (Mobic)]	98.6% and 90.8%	90%	86.4%	103%	90.8%	92.7%	86.6%	99.4%
CC(=O)N[C@@H](CS)C(=O)O [Acetylcysteine]	101% and 97.9%	95.6%	97.5%	92.6%	97%	97.5%	102%	98%
COc1nc2ccc(Br)cc2cc1[C@@H](c1ccccc1)[C@@](O)(CCN(C)C)c1cccc2ccccc12 [Bedaquiline fumarate]	55% and 58.7%	74.9%	63.9%	55.5%	41.6%	54.7%	24.1%	21.3%
CC(C)c1ccc(NC(=O)Cn2cnc3c2c(=O)n(C)c(=O)n3C)cc1	88.2% and 87.9%	94.4%	91%	96.1%	95.1%	96.2%	87.5%	91%
C[n+]1ccccc1C=NO [Pralidoxime Iodide]	106% and 98.4%	111%	101%	105%	99.2%	106%	105%	118%
COC(=O)c1cc(OC)c2c(c1-c1c(C(=O)OC)cc(OC)c3c1OCO3)OCO2 [Bifendate]	109%	98.7%	101%	101%	99.3%	101%	106%	94.3%
COc1ccc(-c2cc(=O)c3c(O)cc(OC4OC(CO)C(O)C(O)C4OC4OC(C)C(O)C(O)C4O)cc3o2)cc1O (stereo not drawn) [Neodiosmin]	93.3% and 85.3%	90.1%	94.6%	97%	97.6%	100%	89.8%	94.4%
COc1cc([C@H]2OC[C@H]3[C@@H]2CO[C@@H]3c2ccc(O[C@@H]3O[C@H](CO)[C@@H](O)[C@H](O)[C@H]3O)c(OC)c2)ccc1O[C@@H]1O[C@H](CO)[C@@H](O)[C@H](O)[C@H]1O [Pinoresinol diglucoside]	105% and 104%	101%	105%	108%	105%	103%	104%	109%
NC(=O)CCCSc1nc(N)nc(-c2c(Cl)cc3c4c(cccc24)COC3)n1	18.9% and 27.3%	22.6%	29.3%	24.6%	2.36%	2.58%	16.6%	19.6%
CC(C)(NS(=O)(=O)c1ccc2c(Cl)cnc(N=C(N)N)c2c1)C(=O)O	102% and 104%	104%	101%	111%	101%	102%	99.1%	117%
C[C@H]1C[C@H]2[C@@H]3C[C@H](F)C4=CC(=O)C=C[C@]4(C)[C@@]3(F)[C@@H](O)C[C@]2(C)[C@@]1(O)C(=O)CO [Diflorasone]	101% and 99.2%	105%	109%	113%	92.1%	98.9%	92.7%	120%

Structure (SMILES)	cell viability ([1]; SRSF2 genotype: SRSF2 P95H/wt)	cell viability ([1]; SRSF2 genotype: SRSF2 wt/wt)	cell viability ([2]; SRSF2 genotype: SRSF2 P95H/wt)	cell viability ([2]; SRSF2 genotype: SRSF2 wt/wt)	cell viability ([3]; SRSF2 genotype: SRSF2 P95H/wt)	cell viability ([3]; SRSF2 genotype: SRSF2 wt/wt)	cell viability ([4]; SRSF2 genotype: P95H/wt)	cell viability ([4]; SRSF2 genotype: wt/wt)
COC(=O)C1=COC(OC2OC(CO)C(O)C(O)C2O)C2C(C)CC(=O)C12O (stereo not drawn) [Hastatoside]	108% and 101%	107%	104%	99.3%	108%	104%	99.5%	102%
O=C(NC1CCOCC1)c1ccc(-c2cc(-c3c[nH]nc3-c3ccccn3)ccn2)cc1	88.3% and 99.8%	93%	102%	110%	103%	103%	101%	101%
CC(C)=CC(O)C/C(C)=C/COc1c2ccoc2cc2oc(=O)ccc12 (stereo not drawn) [Notopterol]	72.4% and 82.5%	76.1%	64.7%	57.1%	71.2%	56.4%	51.5%	43%
N#CC(=Cc1ccc(O)c(O)c1)C(=O)NCc1ccccc1 [AG-490 (Tyrphostin B42)]	101% and 99.8%	91%	78.5%	92.8%	95.9%	103%	90.4%	93.7%
Cn1ncc(Cl)c1-c1cc(C(=O)N[C@H](CN)Cc2cccc(F)c2)sc1Cl	49.3% and 45.9%	51%	67.5%	63.7%	34.9%	37.3%	33.6%	48.6%
CC(C)Oc1ccc(-c2nc(-c3cccc4c3CC[C@@H]4NCCO)no2)cc1C#N [Ozanimod (RPC1063)]	34% and 30.5%	30.6%	27.3%	32.2%	38.6%	40.5%	29%	34.4%
CO[C@@H]1[C@@H](O[C@@H]2O[C@H](C)[C@@H](O[C@H]3C[C@@](C)(O)[C@@H](O)[C@H](C)O3)[C@H](N(C)C)[C@H]2O)[C@@H](CC=O)C[C@@H](C)[C@@H](O[C@H]2CC[C@H](N(C)C)[C@@H](C)O2)/C=C/C=C/C[C@@H](C)OC(=O)C[C@H]1OC(C)=O [Acetylspiramycin (ASPM)]	87.2% and 93.6%	89.4%	91.4%	90.3%	84.4%	90.9%	83.1%	76.8%
CC#CC(=O)N1CCC[C@H]1c1nc(-c2ccc(C(=O)Nc3ccccn3)cc2)c2c(N)nccn12 [Acalabrutinib (ACP-196)]	93.2% and 96.6%	94.1%	101%	113%	95.4%	100%	90.2%	96.9%
CCN1C(=O)CNc2ncc(-c3ccc(-c4nc[nH]n4)nc3C)nc21	13.8% and 18.5%	23.9%	27.5%	27.6%	9.85%	11.8%	8.07%	16.1%
N[C@@H]1CCCCN(c2c(F)cc3c(=O)c(C(=O)O)cn(C4CC4)c3c2Cl)C1 [Besifloxacin HCl (Besivance)]	97.5% and 91.4%	99.9%	99.3%	96.6%	97.6%	98.3%	121%	95.6%
CC(=O)c1ccc(NN=C(C(N)=O)C2=NC(C)(C)Cc3ccccc32)cc1	79.9% and 87.9%	86.9%	56.1%	58.1%	15%	14.7%	30.5%	40.5%
Nc1cccc2c1CN(C1CCC(=O)NC1=O)C2=O (stereo not drawn) [Lenalidomide (CC-5013)]	98.2% and 96.6%	94.8%	97.1%	101%	91.3%	93.5%	118%	113%
CC(C)(O[C@@H]1O[C@H](CO)[C@@H](O)[C@H](O)[C@H]1O)[C@H]1Cc2cc3ccc(=O)oc3cc2O1 [Nodakenin]	101% and 107%	109%	98.7%	101%	110%	100%	106%	103%
Clc1ccc(COC(Cn2ccnc2)c2ccc(Cl)cc2Cl)c(Cl)c1 (stereo not drawn) [Miconazole nitrate]	68.8% and 61.8%	67.2%	70%	76.1%	57.4%	64.3%	66.2%	63.4%
C=C(C)[C@@H]1CC[C@]2(C(=O)O)CC[C@]3(C)[C@H](CC[C@@H]4[C@@]5(C)CC[C@H](O[C@@H]6OC[C@H](O)[C@H](O)[C@H]6O[C@@H]6O[C@@H](C)[C@H](O)[C@@H](O)[C@H]6O)[C@@](C)(CO)[C@@H]5CC[C@]43C)[C@@H]12 [Pulchinenoside A]	97.5% and 96.7%	92%	93.9%	106%	102%	96.6%	94.6%	105%
CN(Cc1cnc2nc(N)nc(N)c2n1)c1ccc(C(=O)N[C@@H](CCC(=O)O)C(=O)O)cc1 [Abitrexate (Methotrexate)]	99.8% and 103%	45.1%	93%	93.5%	103%	74%	99.2%	96.9%
CCCOc1ccc(C(=O)OCCN(CC)CC)cc1N [Proparacaine HCl]	99.7% and 99.3%	99.5%	103%	104%	99.1%	99.7%	90.2%	103%
Cc1cc(=O)oc2cc(O)ccc12 [4-Methylumbelliferone (4-MU)]	107% and 96.8%	99.6%	98.5%	96.7%	102%	102%	100%	99.9%
